According to ChEMBL document CHEMBL4513146, “CO-ADD screening of Karazin Kharkiv National University (Ukraine) compounds”:
Entries with a potency or affinity are not part of this list.

What was measured:
Staphylococcus aureus = details: Concentration 32 ug.mL-1;; ASSAY_TEST Inhibition of Bacterial Growth; detection method Absorption (OD600); MEDIA CAMHB; plate type 384well; NBS; CORNING #3640; time 18 hr
Escherichia coli = details: Concentration 32 ug.mL-1;; ASSAY_TEST Inhibition of Bacterial Growth; detection method Absorption (OD600); MEDIA CAMHB; plate type 384well; NBS; CORNING #3640; time 18 hr

Question: Which results are given for `COc1ccc(Cl)cc1NC(=O)CSc1nnc2c(=O)n(-c3ccccc3)ccn12`?
Answer: Inhibition (Staphylococcus aureus): 7.26%; Inhibition (Escherichia coli): -0.85%

Question: With `Cc1ccc(-c2ccc3nnc(CCC(=O)N4CCN(C(=O)c5ccco5)CC4)n3n2)cc1C` as the molecule, how does the Inhibition (Staphylococcus aureus) read?
Answer: 7.73%

Question: What about the Inhibition (Escherichia coli) of the same molecule?
Answer: -0.43%

Question: Which Inhibition (Staphylococcus aureus) does the source give for `CCCCc1ccc(NC(=O)CSc2nnc3c4cc(-c5ccc(C)cc5)nn4ccn23)cc1` here?
Answer: 10.93%

Question: What about the Inhibition (Escherichia coli) of the same molecule?
Answer: 0.28%

Question: Which Inhibition (Staphylococcus aureus) does the source give for `CCc1ccc(N(Cc2cccc(OC)c2)S(=O)(=O)c2cccn3c(C)nnc23)cc1` here?
Answer: -1.7%

Question: And the Inhibition (Escherichia coli)?
Answer: -9.35%

Question: Which results are given for `O=S(=O)(c1ccc2nncn2c1)N(Cc1ccccc1)c1ccc(F)c(F)c1`?
Answer: Inhibition (Staphylococcus aureus): -0.12%; Inhibition (Escherichia coli): -6.68%

Question: What does the source list for `COc1cccc(-n2ccn3c(SCC(=O)c4cc(C)ccc4C)nnc3c2=O)c1`?
Answer: Inhibition (Staphylococcus aureus): 11.66%; Inhibition (Escherichia coli): -1.7%

Question: Which Inhibition (Staphylococcus aureus) does the source give for `COC(=O)c1ccc(NC(=O)Cn2nc3ccc(S(=O)(=O)C4CCCCC4)nn3c2=O)cc1` here?
Answer: 8.6%

Question: And the Inhibition (Escherichia coli)?
Answer: -7.53%

Question: How did the Inhibition (Staphylococcus aureus) turn out when `O=C(CSc1nc2ccccc2n2cnnc12)N1CCN(c2ccc(F)cc2)CC1` was run?
Answer: 13.82%

Question: What about the Inhibition (Escherichia coli) of the same molecule?
Answer: 1.79%

Question: What does the source list for `O=C(CSc1nnc2c(=O)n(-c3ccccc3)ccn12)Nc1ccc2c(c1)OCO2`?
Answer: Inhibition (Staphylococcus aureus): 8.51%; Inhibition (Escherichia coli): -2.5%

Question: With `Cc1ccc(-c2cc3c4nn(CC(=O)N5CCN(c6ccccc6F)CC5)c(=O)n4ccn3n2)cc1C` as the molecule, how does the Inhibition (Staphylococcus aureus) read?
Answer: 8.03%

Question: And the Inhibition (Escherichia coli)?
Answer: 4.31%

Question: Which results are given for `COc1ccc(CNC(=O)CSc2nnc3c4cc(-c5ccccc5)nn4ccn23)cc1`?
Answer: Inhibition (Staphylococcus aureus): 9.71%; Inhibition (Escherichia coli): 1.16%

Question: For `COc1ccc(-c2cc3c4nn(CC(=O)Nc5ccccc5)c(=O)n4ccn3n2)cc1`, which Inhibition (Staphylococcus aureus) is on record?
Answer: 3.97%

Question: And the Inhibition (Escherichia coli)?
Answer: 7.52%

Question: With `O=C(CSc1nnc2c3cc(-c4ccc(F)cc4)nn3ccn12)NCc1ccc(Cl)cc1` as the molecule, how does the Inhibition (Staphylococcus aureus) read?
Answer: -3.32%

Question: What about the Inhibition (Escherichia coli) of the same molecule?
Answer: -11.03%

Question: With `Cc1cc2nn(CC(=O)Nc3ccccc3F)c(=O)n2c(Nc2ccc(C)c(F)c2)n1` as the molecule, how does the Inhibition (Staphylococcus aureus) read?
Answer: -7.63%

Question: And the Inhibition (Escherichia coli)?
Answer: -14.62%

Question: How did the Inhibition (Staphylococcus aureus) turn out when `COc1ccc(OC)c(NC(=O)Cn2nc3c4c5c(sc4ncn3c2=O)CCCC5)c1` was run?
Answer: 3.15%

Question: And the Inhibition (Escherichia coli)?
Answer: -1.54%

Question: `COc1cc(OC)c(NC(=O)Cn2nc3c(Oc4ccc(C)cc4)nccn3c2=O)cc1Cl` was tested. Which Inhibition (Staphylococcus aureus) did it give?
Answer: 4.71%

Question: What about the Inhibition (Escherichia coli) of the same molecule?
Answer: -4.58%

Question: Which results are given for `COc1ccc(Cl)cc1NC(=O)Cn1nc2c(Sc3ccc(C)cc3C)nccn2c1=O`?
Answer: Inhibition (Staphylococcus aureus): -3.15%; Inhibition (Escherichia coli): -8.38%

Question: Which results are given for `CCCNC(=O)Cn1nc2n(Cc3ccco3)c(=O)c3sccc3n2c1=O`?
Answer: Inhibition (Staphylococcus aureus): 2.17%; Inhibition (Escherichia coli): -0.94%

Question: For `Cc1ccc(Cl)cc1NC(=O)CSc1nnc2n(CC3CCCO3)c(=O)c3sccc3n12` (stereo not given), which Inhibition (Staphylococcus aureus) is on record?
Answer: 8.22%

Question: And the Inhibition (Escherichia coli)?
Answer: -0.5%

Question: How did the Inhibition (Staphylococcus aureus) turn out when `CCOC(=O)c1cccc(NC(=O)Cn2nc3c4cc(-c5ccc(C)c(C)c5)nn4ccn3c2=O)c1` was run?
Answer: -12.42%

Question: And the Inhibition (Escherichia coli)?
Answer: -16.13%

Question: With `O=C(Cn1nc2c(N3CCOCC3)nccn2c1=O)Nc1ccccc1Br` as the molecule, how does the Inhibition (Staphylococcus aureus) read?
Answer: 17.91%

Question: What about the Inhibition (Escherichia coli) of the same molecule?
Answer: 6.7%

Question: Which results are given for `CSc1cccc(NC(=O)Cn2nc3c(Oc4ccccc4C)nccn3c2=O)c1`?
Answer: Inhibition (Staphylococcus aureus): 6.72%; Inhibition (Escherichia coli): -2.85%

Question: `COc1cccc(Oc2nccn3c(=O)n(CC(=O)Nc4ccc(C)cc4Cl)nc23)c1` was tested. Which Inhibition (Staphylococcus aureus) did it give?
Answer: 10.57%

Question: What about the Inhibition (Escherichia coli) of the same molecule?
Answer: -3.8%

Question: For `CCOC(=O)c1ccc(NC(=O)Cn2nc3ccc(Sc4ccccc4)nn3c2=O)cc1`, which Inhibition (Staphylococcus aureus) is on record?
Answer: 9.67%

Question: What about the Inhibition (Escherichia coli) of the same molecule?
Answer: -3.7%

Question: Which Inhibition (Staphylococcus aureus) does the source give for `Cc1ccc(-c2ccc3nn(CC(=O)Nc4ccc(Cl)c(C(F)(F)F)c4)c(=O)n3n2)cc1C` here?
Answer: -0.53%

Question: And the Inhibition (Escherichia coli)?
Answer: -10.28%

Question: What does the source list for `Cc1cccc(NC(=O)Cn2nc3c4cc(-c5ccc(Cl)cc5)nn4ccn3c2=O)c1C`?
Answer: Inhibition (Staphylococcus aureus): 5.13%; Inhibition (Escherichia coli): -1.29%

Question: `CC(=O)c1ccc(NC(=O)Cn2nc3ccc(-c4ccccc4)nn3c2=O)cc1` was tested. Which Inhibition (Staphylococcus aureus) did it give?
Answer: 7.56%

Question: What about the Inhibition (Escherichia coli) of the same molecule?
Answer: -5.17%

Question: With `COc1cccc(CNC(=O)Cn2nc3c4cc(-c5cc(C)ccc5C)nn4ccn3c2=O)c1OC` as the molecule, how does the Inhibition (Staphylococcus aureus) read?
Answer: 2.74%

Question: What about the Inhibition (Escherichia coli) of the same molecule?
Answer: -0.3%

Question: Which results are given for `COC(=O)c1cccc(NC(=O)Cn2nc3c(SCc4ccc(Cl)cc4)nccn3c2=O)c1`?
Answer: Inhibition (Staphylococcus aureus): 6.19%; Inhibition (Escherichia coli): -8.47%

Question: How did the Inhibition (Staphylococcus aureus) turn out when `COc1cccc(-n2ccn3c(SCC(=O)NCc4ccc(C)cc4)nnc3c2=O)c1` was run?
Answer: -1.77%

Question: And the Inhibition (Escherichia coli)?
Answer: 2.15%

Question: Which results are given for `Cc1ccc(NC(=O)Cn2nc3cc(C)nc(Nc4ccc(F)cc4)n3c2=O)cc1`?
Answer: Inhibition (Staphylococcus aureus): 6.17%; Inhibition (Escherichia coli): -2.28%

Question: For `COc1ccc(-c2cc3c4nn(CC(=O)Nc5cccc(C(C)=O)c5)c(=O)n4ccn3n2)cc1`, which Inhibition (Staphylococcus aureus) is on record?
Answer: -6.93%

Question: And the Inhibition (Escherichia coli)?
Answer: -6.63%

Question: What does the source list for `COc1ccc(-c2cc3c4nn(CC(=O)Nc5cc(C)ccc5OC)c(=O)n4ccn3n2)cc1`?
Answer: Inhibition (Staphylococcus aureus): 1.5%; Inhibition (Escherichia coli): -0.57%

Question: Which results are given for `Cc1ccc(C)c(CN(c2cccc(Cl)c2)S(=O)(=O)c2cccn3c(C)nnc23)c1`?
Answer: Inhibition (Staphylococcus aureus): 11.55%; Inhibition (Escherichia coli): -2.76%

Question: Which Inhibition (Staphylococcus aureus) does the source give for `CCc1nnc2c(S(=O)(=O)N(Cc3cc(F)cc(F)c3)c3ccccc3)cccn12` here?
Answer: 7.38%

Question: What about the Inhibition (Escherichia coli) of the same molecule?
Answer: -4.8%
